# Bioassay records deposited in PubChem by several laboratories.
# Hits are enriched below; roughly 2.6% of the tested compounds scored in any of these assays.
# TROY NFkB inh: inhibitors of TROY-driven NF-kB signaling, primary screen, Q293 LMP1-TROYcd cells, NF-kB luciferase, uHTS; AID 1347056, 2019; 360,000 tested, 0.98% active; inhibition, % at 10 µM; Q293 LMP1-TROYcd NF-kB luciferase reporter, 4 h;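 active = compounds whose plate-normalised and pattern-corrected inhibition of the luciferase reporter signal at the single screening dose is 50% or more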
# aDG glyco up: activators of alpha-DG glycosylation, primary screen, uHTS, Pro5-aDG cells, AlphaScreen; alpha-DG glycosylation AlphaScreen (IIH6); 0% Pro5, 100% B10-LARGE cell signal; activation, % at 10 µM; 360,000 tested, 0.22% active; AID 624168, 2012;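 active = activation of at least 8% versus controls, or a plate z-score of at least 8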;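 note: Pro5 are CHO cells carrying HIG-tagged alpha-DG that lacks glycosylation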
# TWEAK Fn14 block: inhibitors of TWEAK-Fn14 signaling, primary screen, luciferase reporter cells, uHTS. TWEAK-stimulated Fn14 reporter cells, luciferase luminescence, 8 h. inhibition, % at 10 µM. 360,000 tested, 2% active. AID 1159606, 2016; in the data active = inhibition above about 50%
# HSP90 inh: HSP90 inhibitors, primary screen, cell lysate, luminescence | 290,000 tested, 0.91% active | Heat shock protein HSP 90 (rabbit reticulocyte lysate; luciferase refolding) | Rabbit reticulocyte lysate, luciferase refolding luminescence, 3 h | inhibition, % at 5.6 µM;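 active = inhibition above the screen-wide mean plus 3 SD, computed separately per campaign, cut at about 16% in these data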;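 note: 0% = DMSO wells and 100% = 60 µM geldanamycin wells; inhibitors lower the luminescence because luciferase stays unfolded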
# EBV LMP1 NFkB: EBV LMP1-driven NF-kappaB luciferase reporter inhibitors, primary screen, cell-based, luminescence, single point. inhibition, % at 12.5 µM. 350,000 tested, 0.69% active. LMP1-induced NF-kappaB luciferase reporter cells; in the data active = inhibition above about 41%;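 note: 0% = neutral control wells and 100% = reference inhibitor control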
# LGR2 inh: inhibitors of bursicon-induced LGR2 CRE-luciferase signal, primary screen, cell-based, HEK293, CRE-luciferase reporter, bursicon stimulation | bursicon-stimulated, 4 h | inhibition, % at 9.99 µM | 380,000 tested, 0.35% active | AID 720647, 2013;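 active = drop in luminescence signal, shown as inhibition above about 50% in the replicate tests, limit read from the data, passing the limit was not always enough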;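 note: agonist challenge used bursicon conditioned medium at about half maximal strength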
# * hit, by the source's call; x = no result shown.
SMILES,TROY NFkB inh,aDG glyco up,TWEAK Fn14 block,HSP90 inh,EBV LMP1 NFkB,LGR2 inh
C[C@H]1CN([C@@H](C)CO)C(=O)c2cc(-c3cccc(C#N)c3)cnc2O[C@@H]1CN(C)Cc1cccnc1,x,x,x,x,x,-7
COc1ccc(/C=C2/CCCC(CN(C)C)C2=O)cc1 (stereo not drawn),-1,-1,-19,x,-34,-13
Cc1ccc(S(=O)(=O)N(C(=O)c2ccncc2)c2ccc(OC(=O)c3ccncc3)c3ccccc23)c(C)c1,20,1,14,0,3,x
Fc1ccccc1NC(=S)N/N=C/c1ccccc1Br,35,1,28,16*,-19,x
CN1C(=O)C(=O)/C(=C(/O)c2ccc(Br)cc2)C1c1ccc(Cl)cc1 (stereo not drawn),-10,0,95*,3,4,1
C[C@@H]1CN([C@@H](C)CO)C(=O)c2cccc(NC(=O)CCCCCC(=O)Nc3ccccc3N)c2O[C@H]1CN(C)Cc1ccc(Cl)c(Cl)c1,x,x,x,x,x,-5
Cc1ccc(-c2nc(C=Nc3ccc(O)cc3)c(O)o2)cc1,-16,0,64*,-2,-51,-27
Cc1ccc(/C=N/NC(=O)c2cc(-c3ccccc3)nc3ccccc23)o1,-3,0,0,4,54*,20
COc1cc(/C=N/NC(=O)c2cc(-c3ccc4c(c3)OCO4)n[nH]2)ccc1O,-15,0,51*,2,-5,-22
CCN1/C(=C/c2ccc3ccccc3[n+]2CC)C=Cc2ccccc21,52*,1,56*,-1,53*,x
CCOC(=O)c1c(NC(=O)CC2SC(N)=NC2=O)sc2c1CCC(C)C2 (stereo not drawn),14,0,-15,59*,6,8
CCCC(=O)Nc1ccc2c(c1)C(=O)N(C)[C@H]1CC[C@@H](CC(=O)N3CCc4ccccc4C3)O[C@H]1CO2,x,x,x,x,x,5
CO[C@@H]1CN(C)C(=O)c2ccc(NS(C)(=O)=O)cc2OC[C@@H](C)N(S(=O)(=O)CC(F)(F)F)C[C@H]1C,x,x,x,x,x,-1
Cc1noc(C)c1S(=O)(=O)Nc1cccc2c1O[C@H](CN(C)S(=O)(=O)c1cccs1)[C@H](C)CN([C@@H](C)CO)C2=O,x,x,x,x,x,-6
O=C(C1CCCC1)N1[C@H](CO)[C@H](c2ccccc2)C12CN(CCC(F)(F)F)C2,x,x,x,x,x,-14
COCC(=O)N[C@@H]1CC[C@@H](CC(=O)NCc2ccccc2OC)O[C@@H]1CO,x,x,x,x,x,79*
C=CCn1c(SCC(=O)Nc2sccc2C(N)=O)nc2sc(CC)cc2c1=O,48,1,72*,-4,13,x
Cc1ccc(-c2nc(CS(=O)(=O)CC(=O)NCCCN(Cc3ccccc3)C(C)C)c(C)o2)cc1,16,4,0,1,1,15
COc1ccc([N+](=O)[O-])cc1NCc1c(F)cccc1F,4,0,59*,x,-2,8
COC(CNC(=O)C1CCCN1C(=O)OCc1ccccc1)OC (stereo not drawn),7,0,17,-2,10,11
CC(=O)c1ccc(NS(=O)(=O)c2ccc(C)cc2)cc1,-5,0,-4,-5,-18,x
O=C(Nc1ccc(Br)c(C(F)(F)F)c1)c1ccc(C(F)(F)F)cc1,47,0,63*,-6,x,8
CN1CCN(C(=O)/C(=C/c2ccc([N+](=O)[O-])cc2)NC(=O)c2ccccc2)CC1,3,0,54*,-4,-1,-7
CN1C(=O)c2cc(NC(=O)C3CCOCC3)ccc2OC[C@@H]2O[C@H](CC(=O)NCCc3ccncc3)CC[C@@H]21,x,x,x,x,x,19
COc1ccc(C)cc1S(=O)(=O)N(CC(=O)Nc1cc([N+](=O)[O-])ccc1C)c1ccc(C)c(C)c1,1,0,10,-1,49*,-7
CCOCCCNC(=O)CN1C(=O)/C(=C\c2ccc(C)cc2)Sc2ccccc21,-10,0,24,-5,69*,3
O=C(N/N=C/c1ccccc1O)c1cccc2ccccc12,-16,1,-19,-4,38,-4
